The list is not random: actives were taken first. Their share in the collection is about 2.1%.
EP2 mod – EP2 receptor (human) modulation | P43116 | EP2-expressing cells, cAMP HTRF FRET, PGE2 co-stimulation | induction, % at 25 µM | hit rate 0.83% among 260,000 | AID 940;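 active means compounds whose cAMP rise, as percent of the full-agonist control response, exceeds 60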;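 further: rat C6 glioma line stably carrying human EP2 under a CMV promoter; the protocol text gives 20 µM as final concentration; 100% = response of wells given 1 µM PGE2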
Target sequence (P43116 whole entry, looked up): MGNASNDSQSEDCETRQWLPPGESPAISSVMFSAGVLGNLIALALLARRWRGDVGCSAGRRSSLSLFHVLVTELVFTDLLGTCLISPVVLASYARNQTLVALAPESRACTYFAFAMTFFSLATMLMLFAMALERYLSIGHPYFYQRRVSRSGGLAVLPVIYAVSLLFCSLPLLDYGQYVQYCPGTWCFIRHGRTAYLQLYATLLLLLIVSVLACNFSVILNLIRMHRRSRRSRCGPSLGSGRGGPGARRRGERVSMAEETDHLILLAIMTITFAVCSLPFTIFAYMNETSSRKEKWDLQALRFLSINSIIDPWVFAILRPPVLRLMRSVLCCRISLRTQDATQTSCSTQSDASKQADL
CHT allo act – allosterically activates the human high affinity choline transporter | Q9GZV3 | AID 488977 | hit rate 0.49% among 310,000 | B-score at 10 µM | CHT-expressing cells, membrane potential dye, choline EC20; stronger effect = higher value; LV-AA mutant CHT in HEK293 cells;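 active means initial fluorescence not abnormally high and integrated response B-score, plate-corrected, over 3 SD above library mean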
PGE2 EP2 inh – EP2 receptor (human) inhibition. hit rate 0.52% among 260,000. inhibition, % at 25 µM. P43116. C6 glioma cells expressing human EP2, cAMP TR-FRET; cells stimulated with saturating PGE2;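 active means percent inhibition above 40 after rounding to a whole number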;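 further: rat C6 glioma host cells with rolipram phosphodiesterase inhibitor present; the protocol text gives 20 µM as final concentration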
CHT block – inhibitors of human choline transporter CHT; Q9GZV3; B-score at 10 µM; CHT-expressing cells, membrane potential dye, choline response; stronger effect = lower value; AID 488975; hit rate 0.86% among 310,000;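 active means B-score over 3 SD under the library average, and starting fluorescence ratio not unusually high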;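 further: choline stimulus applied at its EC90 after an EC20 pre-addition; B-score computed on integrated fluorescence ratio after choline addition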
CHT block conf – confirmation of human choline transporter CHT inhibitors; shares compounds with CHT block; CHT-expressing cells, choline membrane potential dye; LV-to-AA substituted CHT, HEK293 cells; CHT activity remaining % of control (stronger effect = lower value), % at 10 µM; hit rate 70% among 2,400; AID 493221;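 active means choline transporter activity left, mean of duplicates at 10 µM, below buffer-only control mean minus 3 SD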;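 further: depolarization triggered by choline at its EC90 following an EC20 pre-addition; 0% = hemicholinium-3 full block and 100% = buffer-only control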
HEK293 CHT ctr – counter-screen for CHT inhibitors: effect in parental HEK293 cells | shares compounds with CHT block | membrane potential dye, choline response; active = decrease or increase beyond buffer ±3SD | membrane potential ratio readout (active if shifted either direction beyond buffer ±3SD; no single direction) at 10 µM | hit rate 4% among 2,400;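 further: parental cells lack the transporter so any hit is non-specific; ratio is peak minus trough fluorescence over baseline after EC90 choline challenge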
* = called active by the depositor; i = inactive; / = no result given.

SMILES	EP2 mod	CHT allo act	PGE2 EP2 inh	CHT block	CHT block conf	HEK293 CHT ctr
Fc1ccc(-c2nnc(SCc3ncc(-c4ccccc4)o3)n2CC2CCCO2)cc1 (stereo unspecified)	30	i	10	-5.9*	i	i
CCOCCCN(C)C1CCN(C(=O)c2oc3ccccc3c2NC(=O)Cc2ccc(F)cc2)CC1	/	i	/	i	/	/
COc1ccc(CN2CCN(C(C)C)C(CCO)C2)cc1Cn1cccn1 (stereo unspecified)	-16	i	1	-12*	6.3%*	i
CC1CCc2c(sc3nc(C4CC4)n4c(SCC(=O)NCc5ccco5)nnc4c23)C1 (stereo unspecified)	28	/	10	/	/	/
CC(=O)N1c2ccc(S(=O)(=O)NCc3ccccc3Cl)cc2CC1C (stereo unspecified)	/	i	/	-7*	61%*	i
O=C(CN1CCOCC1)Nc1ccc(NC(=O)c2cccc(Cl)c2)cc1	-49	/	9	/	/	/
CC1=NN(C(=O)c2ccc(Cn3nc(C)c(Br)c3C)cc2)C(O)(C(F)(F)F)C1 (stereo unspecified)	-75	i	3	-8.1*	26%*	i
Cc1nn(Cc2ccccc2)c(Cl)c1/C=C1\NC(=S)NC1=O	-10	i	6	-7.7*	i	i
CCn1cc(C(=O)NCCCN2CCN(C)CC2)c(=O)c2cc(S(=O)(=O)N3CCc4ccccc4C3)ccc21	-13	i	3	-9.1*	i	i
O=C(NC1CC1)C1=C[C@H](c2csc3ccccc23)C[C@H](OCc2ccc(CO)cc2)O1	-2	i	9	-5.2*	56%*	i
Cc1sc2nc(C3CC3)n(C3CCN(CC(=O)NC4CC4)CC3)c(=O)c2c1C	-4	/	7	/	/	/
CCn1nc(NC(=O)C2OCOc3ccccc32)cc1C (stereo unspecified)	-8	/	2	/	/	/
Cn1c(=O)c(Nc2ccc(O)cc2)c2c3c(cccc31)C(=O)c1ccccc1-2	28	i	18	-16*	9.4%*	i
Cc1ccc(Nc2nc(N)c3ccccc3n2)cc1Cl	/	i	/	i	/	/
COn1c2c(c3c4nonc4ccc31)CCCC2	0	i	16	i	/	/
O=c1c2c(C(F)(F)F)cc(C(F)(F)F)nc2[nH]n1-c1ccccc1	22	i	13	-6.1*	46%*	i
CN(/N=C/c1cc(Cl)cc(Cl)c1O)C(=S)NC(C)(C)C	-44	i	22	-5.4*	68%*	i
CC1CCC(=O)C(C2(O)C(=O)Nc3ccccc32)C1 (stereo unspecified)	12	/	14	/	/	/
O=C(/C=C/c1ccccc1)N1CCC(Cc2ccccc2)CC1	-40	i	/	-5.3*	i	i
CCN1CCCC1CN(Cc1cc2c(C)cc(C)cc2[nH]c1=O)C(=O)Nc1ccccc1 (stereo unspecified)	-5	/	4	/	/	/
COc1ccc(NC2=NC(=S)N(c3cccc(C)c3)C23CCCCC3)cc1	4	i	/	i	/	/
Fc1ccccc1C1(NCc2cn[nH]c2-c2cccs2)CCCC1	3	/	2	/	/	/
c1ccc(CCN2CCN(c3ncnc4c3cnn4-c3ccccc3)CC2)cc1	-42	i	5	-5.3*	34%*	i
COc1ccc(C(=O)N2CCCCCC2)cc1OC1CCN(C(C)C)CC1	/	i	/	-5*	45%*	i
Nc1c2c(nc3ccccc13)N(c1ccccc1)CC2	-14	i	11	i	/	/
SMILES	EP2 mod	CHT allo act	PGE2 EP2 inh	CHT block	CHT block conf	HEK293 CHT ctr
CCc1c(C)nc2ncnn2c1NCCc1ccc(Cl)cc1	-34	i	7	-5.2*	63%*	i
COc1ccc(-c2nc3cccc(C)n3c2NCc2ccc3c(c2)OCO3)cc1OC	0	/	12	/	/	/
CCN(CC)CCCn1c2c(c(SCC(=O)N3CCc4ccccc43)nc1=O)CCC2	/	i	/	-8*	42%*	i
O=C(Cc1ccc(Cl)cc1)NNC(=S)NC(=O)c1cccs1	5	i	8	-5.2*	i	i
C=CCn1c2cc(C)oc2c2cnn(CC(=O)NC34CC5CC(CC(C5)C3)C4)c(=O)c21	-20	/	/	/	/	/
CCn1c(SCC(=O)N=Nc2c(O)[nH]c3ccccc23)nc2ccccc21	-4	i	6	-7*	54%*	i
Cc1cccc(C(=O)Nc2ccc(S(=O)(=O)Nc3cc(C)nc(C)n3)cc2)c1	6	/	8	/	/	/
Cc1nc2ccccn2c1C(=O)N/N=C/c1ccccc1	/	i	/	i	/	/
CCCc1cc(C(=O)Cc2ccc(F)cc2)c(O)cc1O	35	i	6	-6.5*	62%*	i
Cc1ccc(-c2csc3ncnc(-n4cnc5ccccc54)c23)cc1	16	i	4	-7.5*	24%*	i
O=C(Nc1ccc(S(=O)(=O)N2CCOCC2)cc1)c1ccc(Cl)cc1Cl	/	i	/	-6.4*	43%*	i
COC(=O)/C(C)=C/CC12OC(C)(C)C3CC(C=C4C(=O)c5cc6c(c(CCC(C)(C)Cl)c5OC431)OC1(C)CCC(=C(C)C)C6C1)C2=O (stereo unspecified)	0	/	13	/	/	/
Cc1[nH]n(-c2ccccc2)c(=O)c1C(=O)c1ccccc1	-19	i	4	i	/	/
CCOC(=O)C1CCN(C(=O)CN(c2ccc(Cl)cc2)S(C)(=O)=O)CC1	-1	/	14	/	/	/
C=CCc1ccc(O)c(-c2ccc(O)c(CC=C)c2)c1	8	i	19	-7*	62%*	i
O=C(NCc1cccnc1)c1ccc(COc2ccc3c(c2)CCC3)o1	-12	i	7	i	/	/
CC(=O)/C(C#N)=C1\NC(=O)C(Cc2ccc(C)c(Cl)c2)S1 (stereo unspecified)	30	i	7	-7*	i	i
CCOc1nc(-c2ccccc2)ncc1Oc1ccccc1	/	i	/	-5*	i	i
O=C(Nc1ccc(N2CCN(C(=O)c3cccs3)CC2)cc1)c1cccs1	-62	/	10	/	/	/
COc1ccc(Nc2ccc(C(=O)O)cc2[N+](=O)[O-])cc1	0	i	8	i	/	/
CCOc1cccc(-c2nn(-c3ccccc3)cc2/C=C(/C#N)C(=O)NCCCn2ccnc2)c1	19	i	10	-9.2*	61%*	i
Cc1ccc(S(=O)(=O)N2CCC(C(=O)N(Cc3cccs3)C3CC3)CC2)cc1	-17	/	5	/	/	/
O=C(Cn1c(=O)n(CCCCC(=O)NC2CCCC2)c(=O)c2ccccc21)NCCC1=CCCCC1	16	i	2	-7*	i	i
Cc1occc1C(=O)NNS(=O)(=O)c1ccc([N+](=O)[O-])cc1	/	i	/	-5.1*	46%*	i
O=C(CN1CCN(Cc2ccc(F)cc2Cl)C1=O)NCCc1ccccc1	-13	i	12	i	/	/
Cc1nc(-c2ccc(S(=O)(=O)N3CCCN(CCc4ccccc4)CC3)s2)cs1	-61	i	10	-5.4*	i	i
CCCCn1c(SCC(=O)Nc2cccc(OC)c2)nc2ccc(N3CCOCC3)cc2c1=O	6	i	8	-6*	62%*	i
